Over roughly 33,000 sequences, “E-score (-0.5 to 0.5)” has its median near -0.032; the highest 2% begin near 0.36. Shown is part of a subset that was picked to be rich in the highest values.

For the test, the target named is T1, Sko1 (UniProt Q02100).
T1 sequence: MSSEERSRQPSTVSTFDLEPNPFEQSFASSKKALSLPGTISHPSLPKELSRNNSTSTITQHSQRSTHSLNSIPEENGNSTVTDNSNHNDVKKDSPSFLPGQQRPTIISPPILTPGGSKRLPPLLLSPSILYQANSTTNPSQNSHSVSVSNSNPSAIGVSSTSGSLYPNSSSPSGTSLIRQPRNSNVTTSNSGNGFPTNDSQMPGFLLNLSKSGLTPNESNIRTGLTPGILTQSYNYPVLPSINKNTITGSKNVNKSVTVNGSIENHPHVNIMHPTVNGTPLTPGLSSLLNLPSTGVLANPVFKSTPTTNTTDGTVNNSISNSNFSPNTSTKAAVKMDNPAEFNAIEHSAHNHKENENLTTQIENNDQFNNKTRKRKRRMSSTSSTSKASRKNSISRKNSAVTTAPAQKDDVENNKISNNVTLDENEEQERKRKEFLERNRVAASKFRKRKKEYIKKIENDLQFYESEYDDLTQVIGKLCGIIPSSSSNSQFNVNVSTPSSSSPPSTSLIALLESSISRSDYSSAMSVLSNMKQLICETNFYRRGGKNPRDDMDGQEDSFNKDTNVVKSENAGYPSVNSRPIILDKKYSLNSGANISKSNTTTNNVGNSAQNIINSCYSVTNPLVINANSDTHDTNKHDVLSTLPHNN
Nature of the test: PBM E-score (8-mer binding enrichment) (E-score (-0.5 to 0.5)); higher = stronger / more preferred TF binding. As to conditions: protein concentration: 200 nM; construct: GST-full length. Here is the method:
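Universal 'all 10-mer' protein binding microarrays (Agilent AMADID 015681) probed with GST-tagged S. cerevisiae TFs (full-length or DBD) made by in vitro transcription/translation (PURExpress), about 100-200 nM. Bound TF was detected with fluorescent anti-GST. Each ungapped 8-mer (which stands for itself and its reverse complement) is scored by the PBM enrichment score (E-score), a modified Wilcoxon-Mann-Whitney statistic from -0.5 to +0.5, computed with the Universal PBM Analysis Suite. Scale: above 0.35 generally sequence-specific binding.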
Turning to TACCCTGA, the “PBM E-score” value came out at -0.126.
The result for GGCTTGTA reads -0.158; that for CGCGCTGC, -0.147.
The result for CTGCTACA reads -0.0447; that for ACGTGGCT, 0.321; that for CCTACTAA, -0.18.
The value for TGCGTCCA was 0.155; that for CGATGCAC was -0.0249.
Regarding AACGTAGG, the “PBM E-score” value was 0.336.
TACGTCTA: the “PBM E-score” value stood at 0.421.
Regarding ATGCTCGA, the “PBM E-score” value was 0.00694.
The result for CGCTTGCA reads -0.102.
With ACAGGTTC, the “PBM E-score” value was -0.291.
As for AGAACGTG, the “PBM E-score” value is 0.246.
The value for GCTCGTGA was -0.116; that for GAAGTATC was 0.0123.
The value for GCGTCATA was 0.481; that for GCGTAAAA was 0.279.
As to ACGTCACT, the “PBM E-score” value worked out at 0.489.
As for AACTAACA, the “PBM E-score” value was 0.124.
Consider AGCGTATG, for which the “PBM E-score” value came to -0.0197.
AAGATCGT: the “PBM E-score” value was found to be 0.0795.
Take ATTGCGTC: the “PBM E-score” value was determined as 0.414.
The result for GCGTGGTA reads -0.0393; that for ATCCTGTC, -0.0275.
Consider CTAGAATC, for which the “PBM E-score” value was -0.0473.
For AGTCAACG, the “PBM E-score” value worked out at 0.0691.
The value for CTGCCCGC was -0.0733; that for TAGCTACA was 0.13.
The value for TACGTCGA was 0.422; that for ACACACGT was 0.433.
For the sequence CCAAAGAC, the “PBM E-score” value stood at -0.098.
Regarding AATTACGT, the “PBM E-score” value turned out to be 0.492.
The value for CGCAGATA was -0.00801.
ACCACGGA: the “PBM E-score” value was determined as -0.247.
The value for CACGCAAC was 0.379; that for CACTTCCA was 0.109.
Regarding CCCGACGC, the “PBM E-score” value stood at -0.148.
Take CGGCCTAG: the “PBM E-score” value is -0.324.
Take CCACGCCC: the “PBM E-score” value is -0.165.
Regarding AGTTACGC, the “PBM E-score” value amounted to 0.317.
For ATCGTCGC, the “PBM E-score” value worked out at 0.0155.
For AAAACGTT, the “PBM E-score” value is 0.207.
As for ACGCCATC, the “PBM E-score” value was 0.376.
The value for ATCACGCC was 0.0558; that for CCGTAACG was -0.103; that for CTTGTTAC was 0.094.
For ACGTTACC, the “PBM E-score” value is 0.297.
Regarding ACTTGAAA, the “PBM E-score” value was 0.0359.
The value for CCACCGAA was -0.00284.
Regarding ACGTAGCT, the “PBM E-score” value worked out at 0.444.
Consider AAGACCTG, for which the “PBM E-score” value was found to be -0.147.
Regarding CCGACTCA, the “PBM E-score” value was -0.246.
Turning to GTGCGTCA, the “PBM E-score” value was determined as 0.456.
For GCGTCACC, the “PBM E-score” value is 0.341.
In the case of GACGTGCA, the “PBM E-score” value was found to be 0.389.
Take ACCTAACA: the “PBM E-score” value amounted to 0.056.
For the sequence AACTCCTT, the “PBM E-score” value was -0.0253.
The result for GCGTACCC reads -0.00205; that for ACCGTTCC, -0.0907.
Turning to ACACGCAT, the “PBM E-score” value came out at 0.219.
The value for ATAACGAC was 0.241.
The result for AGAGGGTA reads -0.035.
Take ACAAGTTG: the “PBM E-score” value was found to be -0.041.
The result for GGTCGTGA reads 0.0516.
Take ATCATACA: the “PBM E-score” value is 0.257.
Take GGTGCGTA: the “PBM E-score” value is 0.299.
For the sequence ACCACGTG, the “PBM E-score” value was found to be 0.362.
The value for ACGCGGAA was 0.0704.
The result for TACGCATA reads 0.368; that for GGTCACAC, -0.0911.
The result for CGCGTCAG reads 0.222; that for AATTACTA, 0.195.
ACCGCATC: the “PBM E-score” value was -0.161.
Regarding CGCGTGAC, the “PBM E-score” value came to 0.267.
Turning to ATACGTCG, the “PBM E-score” value is 0.422.
The result for GTTTAAGA reads -0.0752; that for AAAGGCCA, -0.118; that for CCCACGGC, -0.145.
In the case of GGTAAAAA, the “PBM E-score” value came out at 0.0275.
In the case of ACCATTAG, the “PBM E-score” value is 0.0481.
The value for AGCTCAAT was 0.016.
CACACTAC: the “PBM E-score” value amounted to 0.0507.
For the sequence ACGATTCG, the “PBM E-score” value is 0.059.
Take GTTCGTCA: the “PBM E-score” value is 0.367.
The value for GGCGCACC was -0.36.

These data come from the supplement of paper PMC3334620.
